# Shown are actives, neighbours in structure and some others; about 17% of the full set was active somewhere.
# HepG2 tox = kills HepG2 cells in TGF-b inhibitor counter-screen; Potency, µM (highest dose often 46.1 µM), for inactives: at the highest dose activity change, negative = cytotoxicity, usual class: cytotoxic; HepG2 CAGA-GFP viability, ATP luminescence, 18 h; AID 588856; 0.76% of 410,000 active
#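 HepG2 CAGA-GFP cells (1000/well, DMEM with 1% FBS) received compound, then TGF-beta at 500 pg/mL final, and were incubated 18 hours at 37 degrees C. Viability was read by CellTiter-Glo luminescence. Media-only wells were set as complete cell-killing and DMSO as no toxicity.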
# ATXN2 expr inh = reduces ATXN2 reporter expression in HEK-293 cells; HEK-293 ATXN2-luciferase reporter, luminescence, 24 h; Potency, µM (titrated, usually from 57 µM), inactives show at the top dose activity change, negative = inhibition, hits mostly inhibitors; 0.72% of 360,000 active; note: % is set by controls: 0 for no effect and ±100 for the full control effect; nearly all actives have a fitted effect of over 55% in size
#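 ATXN2-luciferase reporter cells (luciferase flanked by upstream and downstream ATXN2 gene portions) were treated 24 h at 37 °C with compounds at up to 57 uM. SteadyGlo luminescence gave expression; GF-AFC fluorescence gave viability.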
# TGFb inhibitor = blocks TGF-b signaling; HepG2 CAGA-GFP TGF-b/SMAD3 reporter, GFP fluorescence, 18 h; TGF-beta stimulated, 500 pg/mL final; Potency, µM (highest dose often 46.1 µM), for the others: top-dose activity, negative = inhibition, usual class: inhibitors; 1.2% of 410,000 active; AID 588855; note: % is set by controls: 0 for no effect and ±100 for the full control effect; nearly all actives have a fitted effect of over 65% in size
#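 TGF-beta reporter screen: HEPG2 CAGA-GFP, 1% FBS, 500 pg/mL TGF-beta final, 18 h; per-cell GFP summed per well; curves fitted and categorized by class.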
# TDP1 cell CPT = DT40-hTDP1 cell growth loss with CPT. chicken DT40 Tdp1-/-;hTDP1 cells + 20 nM CPT, ATP luminescence, 48 h. AID 686979. 12% of 420,000 active. Potency, µM (top dose mostly 46.2 µM), for inactives: at the highest dose activity change, negative = growth inhibition, actives largely listed as inhibitors; note: % is set by controls: 0 for no effect and ±100 for the full control effect; nearly all actives have a fitted effect of over 55% in size
#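 Chicken DT40 Tdp1-/- cells complemented with human TDP1, 400 cells/well, exposed to compounds plus 20 nM camptothecin for at least 48 h at 37 C; viability read as ATP content by CellTiter-Glo luminescence.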
# S2 tox = viability counter-screen for ATXN expression inhibitors; AID 651635; S2 cells (HEK-293 line with an ATXN2-luciferase reporter) viability, CellTiter-Fluor protease fluorescence, 24 h; 0.49% of 400,000 active; Potency, µM (doses to about 56.7 µM), hits mostly cytotoxic; note: nearly all actives have a fitted effect of over 40% in size
# TDP1 cell noCPT = qHTS for Inhibitors of human tyrosyl-DNA phosphodiesterase 1 (TDP1): qHTS in cells in absence of CPT | DT40 Tdp1-/- hTDP1 cells, no CPT, ATP luminescence, 48 h | Potency, µM (highest dose often 46.2 µM), for the others: top-dose activity change, negative = growth inhibition, hits mostly inhibitors | 15% of 420,000 active; note: % is set by controls: 0 for no effect and ±100 for the full control effect; nearly all actives have a fitted effect of over 55% in size
#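 Growth of hTDP1-complemented DT40 Tdp1-knockout cells is measured by ATP luminescence after at least 48 hr compound exposure at 37 °C, with DMSO substituting for the 20 nM CPT used in the parallel screen.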
# * hit, by the source's call; i = inactive; ? = inconclusive; . = no result given. Calls come from the whole dose curve; as a rule, active = well fitted curve in the direction sought with a large enough effect; inconclusive = small, poorly fitted or top-dose-only effect, or another doubt; inactive = no such curve, though single readings can be large; an effect the other way counts as inactive or inconclusive. Potency is the fitted concentration of half-maximal effect.
SMILES,HepG2 tox,ATXN2 expr inh,TGFb inhibitor,TDP1 cell CPT,S2 tox,TDP1 cell noCPT
COc1ccc(C2(C)CC(C)(C)Nc3ccccc32)cc1 (stereo unspecified),-30%,-10%,0%,-15%,i,?
O=S(=O)(c1ccccc1)N1c2cc(Cl)ccc2Oc2nc3ccccc3nc21,8%,22%,-15%,?,i,10µM*
Cc1nc2ccc(NC(=O)c3cc(S(=O)(=O)N4CCOCC4)ccc3C)cc2s1,0%,0%,?,?,i,23µM*
COc1ccc(C2=CC(=O)CC(c3ccc(F)cc3)C2)cc1 (stereo unspecified),-1%,10%,28%,?,i,-27%
Cc1nc(-c2nnc(SCC(=O)Nc3cc(Cl)cc(Cl)c3)n2C)cs1,-6%,-11%,-13%,3%,i,-18%
CN(C)c1ccc(NC(=O)COC(=O)Cn2nnc3ccccc32)cc1,-6%,1%,6%,-4%,i,-2%
CCCc1cnc2c(c1SCC(=O)NCc1ccc(C)cc1)c(=O)n(C)c(=O)n2C,-4%,-2%,0%,-8%,i,-17%
O=C(Nc1cccc(-c2nc3ccccc3[nH]2)c1)c1c(F)cccc1F,-32%,.,?,15µM*,.,10µM*
CNC(=O)[C@H](C)[C@@H]1C[C@@]1(C)[C@@H](NC(=O)OCc1ccccc1)c1ccccc1,4%,1%,8%,?,i,-25%
CN1CCN(C2CCN(c3ccc(Nc4nnc(Cl)c(Nc5ccccc5S(C)(=O)=O)n4)c(OC(CF)CF)c3)CC2)CC1,-45%,?,21%,?,i,?
CN1C(=O)c2cccc3c(S(=O)(=O)NCCc4ccccc4)ccc1c23,-12%,-4%,0%,?,?,21µM*
COc1ccc(Cn2cc3c(-c4ccc(F)cc4)nnc-3c3cc(OC)c(OC)cc32)cc1,-108%,32µM*,25%,4.1µM*,i,4.1µM*
CC(C)(C)NC(=O)NC(=O)COC(=O)c1cc(=O)[nH]c2ccccc12,-12%,-7%,-10%,-28%,i,-14%
O=C(Cc1c(F)cccc1Cl)NNC(=O)Nc1ccc2c(c1)OCO2,0%,13%,14%,0%,i,1%
O=C(N/N=C/c1ccccc1F)c1ccccc1OCc1ccccc1,9%,13%,28%,?,i,21µM*
CC(C)(C)OC(=O)C[C@@H]1C/C=C\C[C@H](CC(=O)N[C@@H](CO)Cc2ccccc2)C(=O)N[C@H](C(C)(C)C)COC1=O,-17%,3%,-15%,21µM*,i,18µM*
COc1ccc(Nc2nc3ccc(OC)cc3s2)cc1,-34%,36%,-2%,-17%,i,-26%
Cc1cc(C)nc(N/N=C/c2cccc(Cl)c2)n1,7%,.,-6%,-20%,i,-22%
COC(=O)C1=C(C(=O)OC)[C@]2([C@@H]3CC=CCN[C@@H](Cc4ccccc4)C(=O)N3Cc3ccccc3)C=C[C@H]1O2,-23%,-10%,?,18µM*,i,12µM*
COc1cccc(CNC(=O)c2ccc(NC(=O)N3CCCCc4ccccc43)cc2)c1,-37%,8%,-11%,?,i,21µM*
COc1ccc(-c2nc(C(N)=O)c3[nH]c(=O)n(-c4ccccc4OC)c3n2)c(OC)c1,2%,-11%,2%,?,i,16µM*
COc1cc(SC)ccc1C(=O)Nc1ncc(Cl)cc1Cl,-21%,37%,12%,-2%,i,6%
COc1ccc(/C=C/C(=O)c2ccc(C)c([N+](=O)[O-])c2)cc1O,20µM*,-19%,18µM*,?,i,13µM*
